PubChem BioAssay AID1159580 (chemical genetic matrix, 2015)
Several values for one entry are separate records, joined by “and”; a condition that tells them apart may be missing. Equal entries are not always repeated. Out of some 5,500 compounds screened, about 2,000 (36%) were called active. About 18% were inconclusive and are not listed. Rule as the data show it: active = normalized growth mostly below about 0.91 (no sharp cut-off); inconclusive = no clear call, values can overlap the other calls; inactive = mostly above about 0.92. The list shows a part of the results.

Experiment: chemical genetic growth profiling, strain panel (AID 1159580);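 also: tested at 20 µM; growth read once vehicle control cultures reached saturation at 30 °C; 1 = growth at the plate median or of vehicle wells; lower values mean less growth of the strain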
Settings: S. cerevisiae deletion strains, growth OD

Measured: normalized growth

COc1cc(C(=O)NCc2ccc(OCCN(C)C)cc2)cc(OC)c1OC
inactive: locus YAL013W, strain DEP1, hits give low values 1 | locus YAL021C, strain ccr4, hits give low values 0.993 | locus YAL026C, strain drs2, hits give low values 0.998 | locus YAL030W, strain snc1, hits give low values 1 | locus YBL061C, strain skt5, hits give low values 0.981 | locus YBR009C, strain hhf1, hits give low values 1 | locus YBR021W, strain FUR4, hits give low values 1.03 | locus YBR023C, strain chs3, hits give low values 0.985 | locus YBR171W, strain sec66, hits give low values 0.999 | locus YBR229C, strain ROT2, hits give low values 0.951 | locus YBR231C, strain swc5, hits give low values 0.99 | locus YBR279W, strain paf1, hits give low values 1 | locus YCL011C, strain gbp2, hits give low values 1.01 | locus YCL016C, strain dcc1, hits give low values 0.98 | locus YCL029C, strain bik1, hits give low values 0.977 | locus YCL061C, strain MRC1, hits give low values 1 | locus YCL069W, strain vba3, hits give low values 0.995 | locus YCR088W, strain abp1, hits give low values 0.99 | locus YDL005C, strain med2, hits give low values 1.01 | locus YDL035C, strain GPR1, hits give low values 1.01 | locus YDL040C, strain nat1, hits give low values 1.02 | locus YDL074C, strain BRE1, hits give low values 0.951 | locus YDL101C, strain DUN1, hits give low values 0.973 | locus YDL134C, strain PPH21, hits give low values 0.996 | locus YDL185W, strain tfp1, hits give low values 0.979 | locus YDL192W, strain arf1, hits give low values 0.982 | locus YDR001C, strain nth1, hits give low values 1 | locus YDR069C, strain doa4, hits give low values 1 | locus YDR101C, strain arx1, hits give low values 0.93 | locus YDR137W, strain rgp1, hits give low values 1.01 | locus YDR150W, strain NUM1, hits give low values 0.974 | locus YDR159W, strain sac3, hits give low values 0.953 | locus YDR162C, strain NBP2, hits give low values 1.01 | locus YDR195W, strain ref2 0.997 | locus YDR297W, strain sur2, hits give low values 0.981 | locus YDR318W, strain mcm21, hits give low values 0.992 | locus YDR334W, strain swr1, hits give low values 0.99 | locus YDR335W, strain msn5, hits give low values 0.982 | locus YDR388W, hits give low values 0.988 | locus YDR392W, strain spt3, hits give low values 0.833 | locus YDR502C, strain sam2, hits give low values 0.985 | locus YEL003W, strain gim4, hits give low values 1 | locus YEL037C, strain rad23, hits give low values 0.988 | locus YEL061C, strain CIN8 (second series), hits give low values 0.978 | locus YEL061C, strain CIN8, hits give low values 0.978 | locus YER015W, strain faa2, hits give low values 0.991 | locus YER016W, strain bim1, hits give low values 0.994 | locus YER110C, hits give low values 0.984 | locus YER111C, strain swi4, hits give low values 0.982 | locus YER155C, strain BEM2 (second series), hits give low values 0.988 | locus YER155C, strain BEM2, hits give low values 0.996 | locus YER167W, strain BCK2, hits give low values 0.997 | locus YFR010W, strain ubp6, hits give low values 1 | locus YGL078C, strain dbp3, hits give low values 0.981 | locus YGL086W, strain mad1, hits give low values 0.966 | locus YGL167C, strain pmr1, hits give low values 1 | locus YGL173C, strain kem1, hits give low values 1 | locus YGL227W, strain vid30, hits give low values 1.01 | locus YGL240W, strain doc1, hits give low values 0.984 | locus YGL248W, strain PDE1, hits give low values 0.975 | locus YGL253W, strain hxk2, hits give low values 0.993 | locus YGR078C, strain PAC10, hits give low values 0.963 | locus YGR135W, strain pre9, hits give low values 1.06 | locus YGR229C, strain SMI1, hits give low values 1.02 | locus YGR252W, strain gcn5, hits give low values 1.03 | locus YHR013C, strain ard1, hits give low values 0.949 | locus YHR027C, strain rpn1, hits give low values 0.979 | locus YHR030C, strain SLT2, hits give low values 0.985 and 0.966 | locus YHR079C, strain IRE1 (second series), hits give low values 0.976 | locus YHR079C, strain IRE1, hits give low values 0.976 | locus YHR094C, strain hxt1, hits give low values 0.979 | locus YHR129C, strain ARP1, hits give low values 0.995 | locus YHR142W, strain chs7, hits give low values 0.982 | locus YHR200W, strain rpn10, hits give low values 0.983 | locus YIL066C, strain RNR3, hits give low values 0.963 | locus YIL073C, strain SPO22, hits give low values 1.04 | locus YIL125W, strain kgd1, hits give low values 0.976 | locus YIR030C, strain dcg1, hits give low values 0.989 | locus YJL092W, strain hpr5, hits give low values 0.997 | locus YJL095W, strain BCK1 (second series), hits give low values 0.988 | locus YJL095W, strain BCK1, hits give low values 0.991 and 0.995 | locus YJL115W, strain asf1, hits give low values 0.993 | locus YJL129C, strain trk1, hits give low values 0.981 | locus YJL134W, strain LCB3, hits give low values 0.993 | locus YJL154C, strain vps35, hits give low values 1.02 | locus YJL164C, strain tpk1, hits give low values 1 | locus YJL166W, strain qcr8, hits give low values 0.988 | locus YJL168C, strain set2, hits give low values 0.979 | locus YJL187C, strain SWE1 (second series), hits give low values 0.953
